Assay results: PubChem BioAssay (Tox21)
Records with an inconclusive call do not appear. A call without a number means that no potency is given here. Values without a mark were called inactive. Active and inactive are the calls of the source. Unless noted, calls come from the whole dose curve.

What was measured:
[1] = qHTS assay to identify small molecule antagonists of the vitamin D receptor (VDR) signaling pathway - cell viability counter screen (AID 743225; active = well fitted curve in the direction sought with a large enough effect in the repeat runs; an effect the other way counts as inactive or inconclusive; note: nearly all actives have a fitted effect of over 50% in size)
In short: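 Luminescent cell viability (CellTiter-Glo) in VDR-bla HEK 293T cells after 16 h compound exposure at 37C in the presence of 3 nM final 1-alpha,25-dihydroxy vitamin D3.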

[2] = qHTS assay to identify small molecule agonists of the NFkB signaling pathway - cell viability counter screen (AID 1159515); note: series mostly up to about 61 µM; nearly all actives have a fitted effect of over 55% in size
In short: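 Viability in NFkB-bla ME-180 cells was measured by CellTiter-Glo luminescence, 30 min room temperature, in wells already treated 5 hr with compounds and read for reporter FRET.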

[3] = qHTS assay to identify small molecule agonists of the endoplasmic reticulum stress response signaling pathway (AID 1159516; active = well fitted activation curve with a large enough effect in the signal ratio in the repeat runs, not every such curve was filed as active; the % refers to the signal ratio)
In short: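 ER stress element reporter (bla) in HeLa. 1,500 cells/well, overnight attachment; 5 hr compound; 2 hr RT substrate; dual-emission fluorescence.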

[4] = qHTS assay to identify small molecule agonists of the endoplasmic reticulum stress response signaling pathway - cell viability counter screen (AID 1159517);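 note: HeLa cells carrying an ER stress response element beta-lactamase reporter; series mostly up to about 61 µM; nearly all actives have a fitted effect of over 50% in size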
In short: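 CellTiter-Glo was added to wells already read for beta-lactamase FRET, and luminescence was recorded 30 min later. Cells: ESRE-bla HeLa, 1,500 per well, compound exposure 5 hr at 37 C.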

[5] = qHTS assay to identify small molecule antagonists of the retinoid-related orphan receptor gamma (ROR-gamma) signaling pathway - cell viability counter screen (AID 1159520; active = well fitted curve in the direction sought with a large enough effect in the repeat runs; an effect the other way counts as inactive or inconclusive; note: nearly all actives have a fitted effect of over 50% in size)
In short: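 Tet-on ROR gamma CHO cells (1,000/well) were plated 4 hr, given compounds in DMSO for 2 hr at 37 C, then induced with 1 uM final doxycycline for 16 hr. Viability was read as ATP by CellTiter-Glo luminescence after 30 min.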

[6] = target: Nuclear receptor ROR-gamma (Homo sapiens) (UniProt P51449); experiment: qHTS assay to identify small molecule antagonists of the retinoid-related orphan receptor gamma (ROR-gamma) signaling pathway (AID 1159521; active = well fitted curve in the direction sought with a large enough effect in the repeat runs; an effect the other way counts as inactive or inconclusive;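 note: CHO cells with doxycycline inducible ROR-gamma driving an RORE luciferase reporter; top concentration of the series differs between compounds; nearly all actives have a fitted effect of over 50% in size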)
In short: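 CHO cells expressing RORγ under a TET-on promoter, luciferase under RORE control. Dox 1 uM final, 16 h; compounds added 2 h prior. Luminescence decrease measured.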

[7] = qHTS assay to identify small molecule agonists of the AP-1 signaling pathway - cell viability counter screen (AID 1159525); note: nearly all actives have a fitted effect of over 55% in size
In short: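 ME-180 AP-1-bla, 2500 cells/well, Opti-MEM + 0.5% dialyzed FBS; overnight 37 °C; cpd 15-pt titration, 5 h 37 °C; CellTiter-Glo 30 min RT; luminescence read; normalised to TOAB and DMSO controls.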

[8] = qHTS assay to identify small molecule agonists of the AP-1 signaling pathway (AID 1159526)
[9] = target: Retinoic acid receptor RXR-alpha (Homo sapiens) (UniProt P19793); experiment: qHTS assay to identify small molecule agonists of the RXR signaling pathway (AID 1159527); note: nearly all actives have a fitted effect of over 35% in size; note: potency is the fitted concentration of half-maximal effect
Sequence of Retinoic acid receptor RXR-alpha (Homo sapiens) (P19793 whole entry, looked up): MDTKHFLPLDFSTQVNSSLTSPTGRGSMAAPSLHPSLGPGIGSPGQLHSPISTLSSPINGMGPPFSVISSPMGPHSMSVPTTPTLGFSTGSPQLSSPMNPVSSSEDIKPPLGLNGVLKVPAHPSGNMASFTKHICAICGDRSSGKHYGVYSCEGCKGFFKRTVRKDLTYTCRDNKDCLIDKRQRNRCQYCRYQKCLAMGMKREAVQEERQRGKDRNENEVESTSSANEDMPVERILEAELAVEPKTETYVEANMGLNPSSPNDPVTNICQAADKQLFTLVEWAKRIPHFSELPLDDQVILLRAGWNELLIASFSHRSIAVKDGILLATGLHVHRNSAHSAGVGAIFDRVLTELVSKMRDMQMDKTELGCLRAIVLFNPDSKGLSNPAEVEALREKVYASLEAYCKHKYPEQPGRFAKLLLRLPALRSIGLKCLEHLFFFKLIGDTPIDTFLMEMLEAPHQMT
In short: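 Beta-lactamase reporter assay, agonist format. Engineered HEK 293T line, charcoal-stripped FBS at 2%, overnight (16 hr) exposure, fluorescence at 460 and 530 nm after 405 nm excitation.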

[10] = qHTS assay to identify small molecule agonists of the RXR signaling pathway - cell viability counter screen (AID 1159529; active = well fitted curve in the direction sought with a large enough effect in the repeat runs; an effect the other way counts as inactive or inconclusive)
In short: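 Same-well viability check after the LiveBLAzer FRET read: CellTiter-Glo added, luminescence measured after 30 min at room temperature. Reporter HEK 293T cells had been treated with compounds for 16 hr following a 5 hr preincubation.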

Row | Structure (SMILES) | Potency [1] | Potency [2] | Potency [3] | Potency [4] | Potency [5] | Potency [6] | Potency [7] | Potency [8] | Potency [9] | Potency [10]
1 | C[N+](C)(C)CC1CO1 (stereo not given) | inactive | inactive | inactive | inactive | inactive | inactive | inactive | inactive | inactive | inactive
2 | COC(=O)Cc1ccccc1 |  | inactive | inactive | inactive | inactive | inactive | inactive | inactive |  | inactive
3 | CC1(C)CC(=O)CC(C)(C)N1[O] | inactive | inactive | inactive | inactive | inactive | inactive | inactive | inactive | inactive | inactive
4 | O=C(O)COc1cc(Cl)c(Cl)cc1Cl | inactive | inactive | inactive | inactive | inactive | inactive | inactive | inactive | 24.6 µM (active) | inactive
5 | CCC[N+](CCC)(CCC)CCC | inactive | inactive | inactive | inactive | inactive | inactive | inactive | inactive | inactive | inactive
6 | C=C(C)C(=O)OCCCCOC(=O)C(=C)C | inactive | inactive | inactive | inactive | inactive | inactive | inactive | inactive | inactive | inactive
7 | CC(C)(C#N)C(C)(C)C#N | inactive | inactive | inactive | inactive | inactive | inactive | inactive | inactive | inactive | inactive
8 | O=[N+]([O-])c1cc(Cl)c(Cl)cc1Cl | inactive | inactive | inactive | inactive | inactive | inactive | inactive | inactive | inactive | inactive
9 | CC(C)OC(=O)Cc1ccccc1 | inactive | inactive | inactive | inactive | inactive | inactive | inactive | inactive | inactive | inactive
10 | CCOP(=S)(OCC)Oc1ccc(S(C)=O)cc1 (stereo not given) | inactive | inactive | inactive | inactive | inactive | inactive | inactive | inactive | inactive | inactive
11 | CC(C)CCCCCCCOC(=O)c1ccccc1C(=O)OCCCCCCCC(C)C |  | inactive | inactive | inactive | inactive | inactive | inactive | inactive |  | inactive
12 | C[C@H](N)[C@H](O)c1ccc(O)c(O)c1 | inactive | inactive | inactive | inactive | inactive | inactive | inactive | inactive | inactive | inactive
13 | C[C@]12CC[C@H]3[C@@H](CCC4=CC(=O)CC[C@@H]43)[C@@H]1CC[C@@H]2OC(=O)CCc1ccccc1 | inactive | inactive | inactive | inactive | inactive | inactive | inactive | inactive | inactive | 
